# Myeloid diff 2 = compounds promoting myeloid differentiation | ER-HoxA9 myeloid progenitors, lysozyme-GFP differentiation, flow cytometry | calls only at 10 µM | hit rate 1% among 360,000;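 active = normalized GFP-positive differentiation at or above the plate's own cutoff, the solvent-only control mean plus 3 SD; inconclusive = no clear call, values can overlap the other calls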;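 note: cells exposed to compound for four days before flow analysis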
# ABCB6 inh 2 = inhibitors of human ABC transporter ABCB6 | fluorescence ratio to DMSO, % at 10 µM | hit rate 0.19% among 360,000 | K562-ABCB6 porphyrin accumulation, flow cytometry, 1 h; stronger effect = lower value | Q9NP58 | AID 602162;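 active = fluorescence ratio to DMSO below 75%, the collection mean minus 3 SD; inconclusive = too few cells collected in the well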;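 note: signal is porphyrin accumulated inside mitochondria; 100% equals median channel fluorescence of DMSO control wells; lower ratio means ABCB6 inhibition with less porphyrin fluorescence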
# Target sequence (Q9NP58 whole entry, looked up): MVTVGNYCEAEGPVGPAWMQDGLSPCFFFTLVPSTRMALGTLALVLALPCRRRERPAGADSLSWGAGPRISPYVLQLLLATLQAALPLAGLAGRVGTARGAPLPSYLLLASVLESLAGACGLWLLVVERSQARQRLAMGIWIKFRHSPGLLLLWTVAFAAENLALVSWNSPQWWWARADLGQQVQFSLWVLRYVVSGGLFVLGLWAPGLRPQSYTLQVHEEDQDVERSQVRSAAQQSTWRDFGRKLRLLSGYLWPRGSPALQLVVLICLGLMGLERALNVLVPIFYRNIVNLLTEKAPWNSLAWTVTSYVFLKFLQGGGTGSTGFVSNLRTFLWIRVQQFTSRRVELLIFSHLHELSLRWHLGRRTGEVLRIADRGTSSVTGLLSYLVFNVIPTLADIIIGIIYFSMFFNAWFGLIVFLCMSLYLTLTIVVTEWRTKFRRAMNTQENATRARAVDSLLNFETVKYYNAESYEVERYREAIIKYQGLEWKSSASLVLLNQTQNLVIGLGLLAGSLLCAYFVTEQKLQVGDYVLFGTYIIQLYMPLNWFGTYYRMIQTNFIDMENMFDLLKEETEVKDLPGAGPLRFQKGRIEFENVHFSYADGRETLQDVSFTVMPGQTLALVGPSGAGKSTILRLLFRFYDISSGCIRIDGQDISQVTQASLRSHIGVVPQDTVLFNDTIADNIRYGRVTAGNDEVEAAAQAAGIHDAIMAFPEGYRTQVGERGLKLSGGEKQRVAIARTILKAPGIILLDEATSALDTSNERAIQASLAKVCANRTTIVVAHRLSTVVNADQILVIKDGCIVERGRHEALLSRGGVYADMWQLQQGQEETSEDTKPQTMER
# iPSC survival up = increases survival of single human iPS cells. hiPSC single-cell survival, ATPlite luminescence; 100% = ROCK inhibitor wells, 0% = DMSO. survival enhancement, % at 20 µM. hit rate 0.044% among 360,000. AID 602274; in the data active = survival enhancement above about 18%;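 note: cells exposed to compounds for 16 hours before the ATP read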
# Cardio protect = modulators protecting cardiomyocytes from myocardial damage | hit rate 0.63% among 360,000 | H9c2 cardiomyocytes, H2O2 injury protection, ATPLite, 2 h | protection from H2O2 cell death, % at 20 µM;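 active = compounds giving at least 50% protection of heart cells from peroxide-induced death in the single-dose screen, raw or plate-pattern-corrected value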;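 note: 0% = DMSO wells with peroxide and 100% = DMSO wells without peroxide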
# beta cell repl = induces beta-cell replication in MIN6 cells | MIN6 cells proliferation, ATPlite luminescence, 48 h; cells starved in 0.2% serum; 100% = growth in 10% serum | proliferation, % at 10 µM | hit rate 0.29% among 330,000 | AID 2380;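 active = compounds whose signal lies at least 3.5 SD above the mean of all wells on their plate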;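 note: 0% = DMSO-treated cells in low-serum medium and 100% = 10% serum control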
# An asterisk follows results filed as active; i = inactive; ? = inconclusive; · = no result given; + = active, no number. Hits are enriched below; roughly 2.2% of the tested compounds scored in any of these assays.
SMILES,Myeloid diff 2,ABCB6 inh 2,iPSC survival up,Cardio protect,beta cell repl
O=C(N/N=C/c1ccccc1O)C1SCCCS1,i,99.0,0.5,70.5*,-1.2
Cn1c(=O)oc2cc(S(=O)(=O)N3CCN(c4ccccc4)CC3)ccc21,+,118.0,-0.5,-0.7,-2.9
COc1ccccc1/C=C/C=NC1C(=O)N(c2ccccc2)[N+](C)=C1C (centres undefined),i,104.0,0.7,8.3,-2.2
COc1ccc(-c2c(C)nn3c(N4CCCCCC4)cc(C)nc23)cc1OC,i,92.0,0.9,-6.0,-6.8
O=C1CC(c2ccccc2)Cc2nc(N3CCc4ccccc43)ncc21 (centres undefined),i,91.0,2.8,5.8,-2.4
COc1ccccc1/C=C1/C(=O)N(c2ccccc2)N=C1C,i,74.0*,-0.5,6.7,-2.8
O=C(CN(Cc1ccc(F)cc1)S(=O)(=O)c1ccccc1)N1CCCCC1,i,99.0,7.1,15.5,-0.1
CCN(CC)C(=O)C1CCCN(Cc2ccc(N(C)C)cc2)C1 (centres undefined),i,93.0,2.8,3.8,-1.1
O=C(OCC(=O)N1CCCCCC1)c1n[nH]c(=O)c2ccccc12,i,90.0,0.3,51.3*,1.3
NC[C@@H]1O[C@H](C23CC4CC(CC(C4)C2)C3)Cc2c1ccc(O)c2O,+,140.0,-4.8,27.5,-7.4
O=C(NC1CC2CCCC(C1)N2C(=S)Nc1ccccc1)C1CC1 (centres undefined),i,95.0,-0.6,-2.9,-1.4
COc1cc(C2C3=C(COC3=O)Oc3cc4c(cc32)OCO4)ccc1OC(C)=O (centres undefined),·,99.0,7.6,20.7,·
O=C(N/N=C/c1ccccc1C(=O)O)c1ccc(COc2cccc3cccnc23)cc1,+,101.0,-0.3,6.4,2.1
COc1ccc(C2=Nn3c([n+](C)c4ccccc43)SC2)cc1,?,100.0,-0.4,-18.5,-6.7
COc1c2ccc(C(=O)NCCCCc3ccccc3)cc2nn1C,+,91.0,-1.2,-2.1,1.0
CN(CC(=O)Nc1c(Cl)cccc1Cl)C(=O)Cn1[nH]c(=O)c2ccccc2c1=O,i,100.0,0.0,75.9*,-4.7
Cc1ccc(/C=C/C(=O)c2ccccc(=O)c2O)cc1C,i,92.0,0.7,75.4*,·
COC(=O)c1cc2ccc(OC)cc2c2cc(OC)c(OC)cc12,i,88.0,-3.0,55.1*,3.0
COc1ccc(CCNC(=O)Cc2cc(OC)c(OC)cc2Br)cc1OC,i,98.0,3.8,5.3,-1.5
Cn1c(SCC(=O)Nc2ccccc2C(F)(F)F)nc2c(c1=O)SCC2,i,93.0,-0.2,-8.1,-0.3
O=c1c(-c2nc3ccccc3s2)cccn1Cc1ccccc1,+,97.0,-2.9,-5.3,-1.6
COc1ccc(C2=NO[C@@H]3C(=O)N(Cc4ccccc4)C(=O)[C@H]23)c(OC)c1,i,96.0,0.2,-4.4,-1.2
Cc1ccc(S(=O)(=O)c2nc(S(C)(=O)=O)sc2N2CCC(O)CC2)cc1,i,103.0,0.2,1.4,1.1
O=c1[nH][nH]c(-c2ccccc2O)c1C(C[N+](=O)[O-])c1cccc(Cl)c1 (centres undefined),i,98.0,3.8,0.5,0.0
Cc1ccc(S(=O)(=O)CCC(=O)c2ccc(F)cc2)cc1,?,103.0,0.1,-18.1,-6.8
SMILES,Myeloid diff 2,ABCB6 inh 2,iPSC survival up,Cardio protect,beta cell repl
Cc1ccc(S(=O)(=O)N2CCCN(C)c3nc4ccccc4nc32)cc1,+,128.0,3.6,6.8,2.8
O=C(CCS(=O)(=O)c1ccccc1)Nc1nc(-c2ccc(F)cc2)cs1,+,99.0,-0.8,-6.4,-6.0
CCn1c(=NC(=O)CS(=O)(=O)c2ccc(F)cc2)sc2cccc(OC)c21,+,101.0,-0.3,-17.3,-6.9
CN1CCN(c2ccc(NC(=O)COc3ccccc3[N+](=O)[O-])cc2)CC1,i,105.0,-0.3,22.2,2.3
CC1CC(=O)C2=C(C1)Nc1ccccc1N(C(=O)COc1ccccc1)C2c1ccco1 (centres undefined),+,95.0,-0.1,7.6,6.0
COC(=O)[C@]1(C)N[C@H](CN(C)S(=O)(=O)c2ccc(OC(F)(F)F)cc2)[C@@H]2C(=O)N(Cc3ccccc3)C(=O)[C@@H]21,i,100.0,-0.6,6.2,-1.1
COc1ccc(/C=C2\SC(=S)N(CCCC(=O)NNC(=O)c3ccccc3O)C2=O)cc1,·,96.0,0.3,39.6,-4.7
COc1cccc(/C=N/NC(=O)CSc2nnc(C)n2-c2ccccc2)c1O,i,98.0,-3.6,79.6*,-1.0
COc1ccc(Cc2nnc(Nc3ccccc3)s2)cc1Br,+,109.0,0.5,-7.3,-5.2
O=C(CCSCCC(=O)NN=Cc1ccccc1O)NN=Cc1ccccc1O,i,102.0,3.0,57.9*,·
C[C@H]1CN([C@@H](C)CO)C(=O)CCCn2nncc2CO[C@@H]1CN(C)S(=O)(=O)c1ccc2ccccc2c1,i,99.0,-3.1,-0.7,·
CC(=O)Nc1sc(/C(C#N)=C\c2cccc(Cl)c2)nc1-c1ccc(C)cc1,+,i,-2.4,-2.2,·
O=C(CCCN1C(=O)/C(=C/c2cccs2)SC1=S)NNC(=O)c1ccccc1O,i,97.0,2.5,59.5*,0.0
c1ccc2c(c1)[nH]c1ccccc12,i,99.0,-0.3,-8.9,1.1
CCOC(=O)C1=C(N)n2c(s/c(=C\c3ccncc3)c2=O)=C(C(=O)OCC)C1c1ccncc1 (centres undefined),i,89.0,-0.1,32.3,-3.8
O=C1N[C@H](Cc2ccccc2)COC(=O)[C@H](Cc2ccc(F)cc2)C/C=C\C[C@@H]1CC(=O)N(CCO)Cc1ccccc1,i,94.0,-1.8,-2.1,-5.7
COc1ccc(-c2csc(NC(=O)CCS(=O)(=O)c3ccccc3)n2)c(OC)c1,+,93.0,-0.3,4.3,-6.3
CCCCN(CC)CCCNC(=O)c1cc2cc3ccc(C)cc3nc2o1,i,99.0,0.3,6.6,0.2
COc1ccc2c(c1)[C@H]1[C@H](CO2)[C@H](c2ccccc2)[C@]2(C)C(=O)Nc3cc(Cl)ccc3C(=O)N12,i,102.0,2.0,-9.0,-9.1
COc1ccccc1N1CCN(C(=O)CC2NC3CCCCC3NC2=O)CC1 (centres undefined),·,·,·,·,-4.0
CCN1c2ccccc2NC2C1C(C(C)=O)C(=O)N2c1ccc(Cl)cc1 (centres undefined),+,641.0,2.2,-13.9,-4.3
CN1CCCN(S(=O)(=O)c2ccccc2)c2nc3ccccc3nc21,+,116.0,-0.5,-1.7,4.6
Cc1nc(SCC(=O)NC2CCCCC2C)nc(C)c1C (centres undefined),i,98.0,-2.5,-2.6,0.4
O=C(NN(c1ccccc1)c1ccccc1)c1ccc([N+](=O)[O-])o1,i,101.0,-2.2,0.3,-4.2
O=c1oc2cc(O)ccc2cc1-c1nc2c(s1)CCc1ccccc1-2,+,499.0,1.7,-18.0,·
COc1ccc(-c2cc3c(=O)n(CC(=O)NCCCN4CCN(Cc5ccccc5)CC4)ncn3n2)cc1,i,101.0,-0.7,-13.2,-7.9
Cc1ccc(S(=O)(=O)N(C)C)cc1NC(=S)N1CCN(Cc2ccc3c(c2)OCO3)CC1,+,92.0,-1.4,-15.7,-1.9
COc1ccc(OCC(=O)Nc2ccc(N3CCN(C(=O)c4ccccc4C)CC3)cc2)cc1,+,94.0,-0.4,1.0,-1.2

# Assay outcomes (PubChem BioAssay)
